Screening data (PubChem BioAssay)
Hits are enriched below; roughly 21% of the tested compounds scored in any of these assays.
Pf growth 48h = inhibits P. falciparum growth in the first generation, 48 h | P. falciparum luciferase growth in erythrocytes, 48 h | Potency, µM (doses to about 28.7 µM), without a hit: top-dose activity change, negative = inhibition, hits mostly inhibitors | hit rate 5.9% among 310,000; further: potency means the concentration at half of the fitted maximal effect; on the % scale 0 is the no-effect control and ±100 the full control effect
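Read-out is firefly luciferase luminescence from an integrated reporter in P. falciparum, so falling signal marks reduced parasite growth. Infected erythrocytes were at 2% hematocrit and 0.1% parasitemia (final) in Albumax-supplemented RPMI 1640.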
Pf growth 96h = inhibits malaria parasite growth, 96 h; hit rate 6.9% among 320,000; P. falciparum luciferase reporter growth, 96 h; Potency, µM (highest dose often 28.7 µM), for the others: at the highest dose activity change, negative = inhibition, usual class: inhibitors; further: potency means the concentration at half of the fitted maximal effect; on the % scale 0 is the no-effect control and ±100 the full control effect
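Two parasite generations (96 h, 37 C, 5% CO2) of compound exposure in infected erythrocytes (0.05% parasitemia, 2% hematocrit). Luciferase-reporter P. falciparum; decreased luminescence indicates inhibited growth, aimed at apicoplast-acting delayed death.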
HCV inh = inhibitors of hepatitis C virus infection; Huh7.5.1 HCVcc-Cre infection, luciferase reporter, 44 h; Potency, µM (series often up to 41.8 µM), for inactives: top-dose activity change, negative = inhibition, actives largely listed as inhibitors; hit rate 3.4% among 340,000; further: potency means the concentration at half of the fitted maximal effect; on the % scale 0 is the no-effect control and ±100 the full control effect
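Whole-lifecycle infectious HCVcc-Cre system; cells 1,000/well, compound then virus (~0.5 moi) added 4 h after plating, 44 h culture. Luciferase read 15 sec following 15 min substrate incubation, room temp.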
CHX counter = counter-screen hit for Shiga toxin inhibitors, cycloheximide; AID 2314; max response, %; hit rate 12% among 300,000; cell reporter, cycloheximide protein synthesis inhibition counterscreen; in the data active means max response mostly above about 13%, no sharp cut-off; inactive means mostly below about 14%; further: read at 38.3 µM for the half of the compounds with a filed dose; 0% is about no effect
Shiga toxin inh = inhibitors of Shiga toxin in Vero cells; inhibition, % at 38.7 µM; AID 2315; Vero cells, Shiga toxin protein synthesis inhibition reporter; hit rate 9.2% among 290,000; in the data active means inhibition mostly above about 28%, no sharp cut-off; inactive means mostly below about 43%; further: 0% is about no effect
HCMV antiviral = human cytomegalovirus inhibition. HFF cells, HCMV-luciferase reporter, 72 h; active compounds read low. activity change, negative = inhibition, % at 57.5 µM. hit rate 4.5% among 410,000. AID 1259415; in the data active means activity change below about -60%; inconclusive means no clear call, values can overlap the other calls; inactive means above about -39%; further: on the % scale 0 is the no-effect control and ±100 the full control effect
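Screen run at 2 compound doses on HFFs infected with reporter HCMV, MOI 1 PFU/cell. Luciferase activity from cell lysates at 72 h post infection gave inhibition relative to buffer-only and Salinomycin wells.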
* hit, by the source's call. Unless noted, the call rests on the fitted dose curve; in most records, active means well fitted inhibition curve with a large enough effect; inconclusive means small, poorly fitted or top-dose-only effect, or another doubt; inactive means no such curve, though single readings can be large or run the other way.

CC1(N(O)/C=C2\C=CC=CC2=O)CCCCC1=O (centres undefined) was read as Pf growth 48h 43%, Pf growth 96h 21%, HCV inh 8%, CHX counter 2, Shiga toxin inh 10 and HCMV antiviral -28.
Screening O=C(NN=Cc1ccccc1O)C1CC1 returned HCV inh 1% and HCMV antiviral -13.
For COC(=O)CCc1sc(NC2CCCCC2)nc1-c1ccc(OC)cc1 the results were Pf growth 48h 1%, Pf growth 96h inconclusive, HCV inh 24%, CHX counter 25*, Shiga toxin inh 36 and HCMV antiviral 44.
`COC(=O)c1ccc(N/C(=N/S(=O)(=O)c2ccccc2)c2ccccc2)cc1` gave Pf growth 48h -91%, Pf growth 96h inconclusive, HCV inh -3%, CHX counter 2, Shiga toxin inh 2 and HCMV antiviral inconclusive.
COC(=O)Cn1cnc2c(nnn2-c2ccc(OC)cc2)c1=O was read as Pf growth 48h 29%, Pf growth 96h inconclusive, HCV inh 12%, CHX counter 1, Shiga toxin inh 14 and HCMV antiviral 27.
For Cc1ccc(NC2=C(Cl)C(=O)OC2NC(=O)c2ccccc2)cc1 (centres undefined) the results were Pf growth 48h inconclusive, Pf growth 96h 1µM*, HCV inh 2%, CHX counter -6, Shiga toxin inh 11 and HCMV antiviral -22.
Screening COc1ccc(S(=O)(=O)N2CCN(C(=O)NCc3ccc(C)cc3)CC2)cc1 returned Pf growth 48h inconclusive, Pf growth 96h -7%, HCV inh 2%, CHX counter -2, Shiga toxin inh 15 and HCMV antiviral inconclusive.
Screening CC(C)n1c(SCC(=O)NC2CC2)nnc1C1CC1 returned Pf growth 48h 68%, Pf growth 96h inconclusive, HCV inh 12%, CHX counter 1, Shiga toxin inh -5 and HCMV antiviral 34.
`COc1ccc(C2C(C#N)=C(N)Oc3cc(O)ccc32)cc1Cl` (centres undefined) gave Pf growth 48h -27%, Pf growth 96h inconclusive, HCV inh -4%, CHX counter 8, Shiga toxin inh -4 and HCMV antiviral 76.
For Cc1sc2nc(CSc3ccccc3)nc(N3CCC(C(N)=O)CC3)c2c1C the results were Pf growth 48h inconclusive, Pf growth 96h 12µM*, HCV inh inconclusive, CHX counter -6, Shiga toxin inh -7 and HCMV antiviral 1.
For COc1cc(/C=C(\C#N)c2nc3ccccc3c(=O)[nH]2)cc(OC)c1OC the results were HCMV antiviral -17.
Cc1cccc(C)c1NC(=S)N/N=C/c1ccc(C(=O)O)cc1 was read as Pf growth 48h -7%, Pf growth 96h -29%, HCV inh 4%, CHX counter 0, Shiga toxin inh -1 and HCMV antiviral 20.
`Cc1ccc2nc(-c3ccc(C#N)cc3)c(Cc3ccccc3)n2c1` gave HCMV antiviral 59.
CC(=O)c1cnc2c(-c3ccc(Cl)cc3)cnn2c1C was read as Pf growth 48h 268%, Pf growth 96h 2%, HCV inh -1%, CHX counter 14, Shiga toxin inh 40* and HCMV antiviral 54.
CCOC(=O)Cn1c(C(F)(F)F)nc2nc(Cl)c(Cl)nc21 was read as HCV inh inconclusive and HCMV antiviral -98*.
Screening O=C(Nc1ccc(SC(F)F)cc1)C12CCC(CC1)C2 returned Pf growth 48h 93%, Pf growth 96h 53%, HCV inh -21%, CHX counter 19*, Shiga toxin inh 77* and HCMV antiviral 34.
Screening CCN(CC)S(=O)(=O)c1ccc(NC(=O)CN(c2ccccc2)S(=O)(=O)N(C)C)cc1 returned HCMV antiviral -89*.
For Oc1cccc(Nc2ccccc2)c1 the results were Pf growth 48h 39%, Pf growth 96h -7%, HCV inh -12% and HCMV antiviral -31.
COc1cc(OC)c2c(-c3cccc(-c4cccc(C)c4)c3)cc(=O)oc2c1 was read as HCV inh 4.5µM*, CHX counter 5, Shiga toxin inh inactive and HCMV antiviral -35.
